Consider 6 molecules from PubChem BioAssay (NCATS).

A number with no mark means an inactive call. Inconclusive results are not listed. Calls of active or inactive are those of the source. Unless noted, calls follow the shape of the dose curve; as a rule, active = well fitted curve in the direction sought with a large enough effect; inconclusive = small, poorly fitted or top-dose-only effect, or another doubt; inactive = no such curve, though single readings can be large; an effect the other way counts as inactive or inconclusive. Bounds are passed on as bounds.

A short description of assay [1]: AP1 Signaling Pathway (AID 357; active = well fitted curve in either direction with a large enough effect, not every such curve was filed as active;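 also: ME-180 reporter cells stimulated with EGF at its EC50 level; % is scaled to controls: 0 for no effect and ±100 for the full control effect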). As to conditions: ME-180 AP-1-bla reporter, EGF-induced, beta-lactamase ratio, 5 h; at 7.69 µM (top of the series) unless noted. The method, boiled down:
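Read-out was the 460nm/530nm emission ratio (excitation 405nm) after CCF4 loading for 2.5 hours at room temperature. Cells carried an AP-1-driven beta-lactamase reporter, were stimulated with EC50 EGF plus compound for 5 hours, and AC50 values came from titrations.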

Assay [2] has as its target Cytochrome P450 1A2 (Homo sapiens) (UniProt P05177). Description: p450-cyp1a2 (AID 410; calls by dose curve; also: potency is read from the fitted curve at half-maximal effect;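 as to activity change, negative = inhibition: -100% = full effect of reference inhibitor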). The method, boiled down:
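Luminescent readout of luciferin formed from Luciferin-ME by human CYP1A2; data normalized against complete inhibition by 57 uM furafylline. Enzyme 20nM, substrate 100uM at Km, 100mM KPO4 buffer, 60 min reaction at room temperature.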

A short description of assay [3]: NFAT Signaling Pathway (AID 444; active = well fitted curve in either direction with a large enough effect, not every such curve was filed as active;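 also: carbachol stimulus at about its EC50 of 1 µM final; % is scaled to controls: 0 for no effect and ±100 for the full control effect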). As to conditions: Jurkat NFAT-bla M1, carbachol, beta-lactamase ratio, 5 h; at 7.69 µM (top of the series) unless noted. The essentials:
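Read-out: CCF4 FRET ratio (460 nm/530 nm) after 1 h RT dye loading, used for %activity and AC50 from titration series. Cells: Jurkat NFAT-β-lactamase/M1 line, treated with compound plus 1 uM carbachol for 5 h, 37 °C.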

The target in assay [4] is Glucocorticoid receptor (Homo sapiens) (UniProt P04150). Description: GR-GFP Redistribution (AID 450;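 active = compounds whose dose series gives a full or clear partial fitted curve of increased nuclear translocation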; also: potency is read from the fitted curve at half-maximal effect). The conditions noted are these: U2OS GR-GFP nuclear translocation, laser cytometry, 2 h.
Sequence of Glucocorticoid receptor (Homo sapiens) (P04150 whole entry, looked up, the tested form may be a part): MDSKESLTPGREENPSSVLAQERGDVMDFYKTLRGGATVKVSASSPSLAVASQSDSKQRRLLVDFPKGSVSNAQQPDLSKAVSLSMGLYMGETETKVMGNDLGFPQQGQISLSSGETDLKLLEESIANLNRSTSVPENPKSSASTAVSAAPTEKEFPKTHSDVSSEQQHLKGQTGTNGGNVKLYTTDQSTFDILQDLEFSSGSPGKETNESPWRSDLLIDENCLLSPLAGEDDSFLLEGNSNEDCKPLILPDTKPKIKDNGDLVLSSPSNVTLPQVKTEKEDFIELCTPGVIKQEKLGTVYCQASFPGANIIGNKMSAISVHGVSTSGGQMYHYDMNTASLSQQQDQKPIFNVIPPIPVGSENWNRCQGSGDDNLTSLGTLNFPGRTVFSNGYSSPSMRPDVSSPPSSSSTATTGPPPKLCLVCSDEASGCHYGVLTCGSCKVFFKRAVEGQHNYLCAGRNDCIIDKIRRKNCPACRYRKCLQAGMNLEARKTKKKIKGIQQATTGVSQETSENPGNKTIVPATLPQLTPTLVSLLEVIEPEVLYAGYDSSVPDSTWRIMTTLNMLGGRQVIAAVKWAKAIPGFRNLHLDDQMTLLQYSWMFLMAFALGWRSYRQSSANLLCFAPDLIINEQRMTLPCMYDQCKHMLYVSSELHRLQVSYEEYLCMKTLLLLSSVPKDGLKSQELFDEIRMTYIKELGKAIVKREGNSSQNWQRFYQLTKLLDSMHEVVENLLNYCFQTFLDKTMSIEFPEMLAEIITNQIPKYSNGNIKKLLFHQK
The target is the same in assay [5]. The experiment in a line: GR-EFC Redistribution (AID 451; calls by dose curve; also: potency is read from the fitted curve at half-maximal effect). The conditions noted are these: CHO-K1 GR-EFC translocation, beta-gal luminescence, 2 h. The method, boiled down: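 Translocation of GR-ED fusion to nuclear EA restores b-gal, read by luminescence after 1 h room-temperature detection. Engineered CHO-K1 biosensor cells, 1,000/well, exposed 2 h at 37 C to titrations up to 46 uM final.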

Assay [6] has as its target Mitogen-activated protein kinase 10 (Mus musculus) (UniProt Q61831). The experiment in a line: JNK3 AlphaScreen Assay (AID 530; active = well fitted curve in either direction with a large enough effect, not every such curve was filed as active;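 also: kinase came from lysate of stimulated human HepG2 cells; signal reports phosphorylation of biotinylated GST-cJun 1-79 at Ser73 with 10 µM ATP; % is scaled to controls: 0 for no effect and ±100 for the full control effect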). The essentials: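 Compound titrations were preincubated 15 minutes at room temperature with substrate, antibody and pre-activated JNK3-containing HepG2 lysate. Reactions were started with 10 uM ATP and stopped with EDTA-containing bead buffer for AlphaScreen detection.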
On the technique in general: Bead proximity is the source of the signal in Alpha formats.

The target in assay [7] is 3',5'-cyclic-AMP phosphodiesterase 4B (Homo sapiens) (UniProt Q07343). The experiment in a line: qHTS Assay for Inhibitors of PDE-IV (AID 607; active = well fitted activation curve with a large enough effect in the main read-out, with a control signal flat, not every such curve was filed as active; also: % of control where 0% means no effect). The method, boiled down:
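HEK293 ACTOne cells with CNG channel (1000/well), endogenous PDE4; membrane potential dye, compounds up to 22.9 uM final. Fluorescence Ex 535/Em 590; RO 20-1724 (100 uM final) as reference.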
Background: In qHTS, concentration-response curves come from the screen itself.

For assay [8], the target named is Dual specificity protein kinase CLK4 (Homo sapiens) (UniProt Q9HAZ1). Description: qHTS Assay for Inhibitors of CDC-like Kinase 4 (ADP-FP Assay) (AID 1795). Also: nearly all actives have a fitted effect of over 60% in size. Also: potency is read from the fitted curve at half-maximal effect. The essentials:
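Recombinant human Clk4 (6.25 nM) phosphorylated RS repeat peptide (100 uM) with 1 uM ATP in Tris pH 7.5/MgCl2/EGTA/DTT/Triton buffer for one hour. ADP was quantified by Transcreener competitive fluorescence polarization against an ADP calibration curve.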

The target of assay [9] is Ubiquitin carboxyl-terminal hydrolase 1 (Homo sapiens) (UniProt O94782). Description: Inhibitors of USP1/UAF1: Pilot qHTS (AID 504865).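 Also: rhodamine fluorescence freed from ubiquitin-rhodamine substrate followed over time; top concentration of the series differs between compounds; % is scaled to controls: 0 for no effect and ±100 for the full control effect; nearly all actives have a fitted effect of over 35% in size.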 The method, boiled down:
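USP1/UAF1 complex (1nM) preincubated with compound 15 min at room temperature, then Ub-Rho substrate (150nM final) added. Fluorescence read kinetically at 480/540 nm, 6 reads every 60 seconds. Buffer: 50mM HEPES pH 7.8, 0.5mM EDTA, 0.1 mg/ml BSA, 1mM TCEP, 0.01% Tween-20.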

A short description of assay [10]: Primary qHTS for small molecule stabilizers of the endoplasmic reticulum resident proteome: Secreted ER Calcium Modulated Protein (SERCaMP) assay (AID 1508630). Also: % is scaled to controls: 0 for no effect and ±100 for the full control effect. The method, boiled down:
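GLuc-SERCaMP-expressing SH-SY5Y cells, pretreated 16 h with compound, are challenged with thapsigargin to empty ER calcium stores; after 4 h, coelenterazine is added directly to the medium and luminescence is imaged.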

Assay [11] has as its target Rap guanine nucleotide exchange factor 3 (Homo sapiens) (UniProt O95398). The experiment in a line: Confirmatory qHTS for antagonist of cAMP-regulated guanine nucleotide exchange factor 3 (EPAC1) (AID 1645880).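 Also: plate controls were DMSO only for no effect and full effect of the ATA control for full effect; nearly all actives have a fitted effect of over 55% in size.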 The method, boiled down: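 Nucleotide exchange uses 100 nM EPAC1, 250 nM RAP1B-BODIPY-GDP and 50 uM GDP, with compounds in a concentration-titration series. After 5 min at room temperature, fluorescence (480 nm ex/540 nm em) is read every 5 min for 30 min. Data are normalized to control ATA and DMSO.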

The target is the same in assay [12]. The experiment in a line: Confirmatory qHTS for agonist of cAMP-regulated guanine nucleotide exchange factor 3 (EPAC1) (AID 1645881).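 Also: EPAC1 catalysed release of BODIPY-GDP from Rap1B seen as fluorescence loss; 100% = effect of cAMP agonist control; nearly all actives have a fitted effect of over 75% in size.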
Assay [13] deals with Rap guanine nucleotide exchange factor 4 (Homo sapiens) (UniProt Q8WZA2). The experiment in a line: Confirmatory qHTS for antagonist of cAMP-regulated guanine nucleotide exchange factor 4 (EPAC2) (AID 1645885). Also: nearly all actives have a fitted effect of over 25% in size. Also: potency is read from the fitted curve at half-maximal effect.
Sequence of Rap guanine nucleotide exchange factor 4 (Homo sapiens) (Q8WZA2 whole entry, looked up): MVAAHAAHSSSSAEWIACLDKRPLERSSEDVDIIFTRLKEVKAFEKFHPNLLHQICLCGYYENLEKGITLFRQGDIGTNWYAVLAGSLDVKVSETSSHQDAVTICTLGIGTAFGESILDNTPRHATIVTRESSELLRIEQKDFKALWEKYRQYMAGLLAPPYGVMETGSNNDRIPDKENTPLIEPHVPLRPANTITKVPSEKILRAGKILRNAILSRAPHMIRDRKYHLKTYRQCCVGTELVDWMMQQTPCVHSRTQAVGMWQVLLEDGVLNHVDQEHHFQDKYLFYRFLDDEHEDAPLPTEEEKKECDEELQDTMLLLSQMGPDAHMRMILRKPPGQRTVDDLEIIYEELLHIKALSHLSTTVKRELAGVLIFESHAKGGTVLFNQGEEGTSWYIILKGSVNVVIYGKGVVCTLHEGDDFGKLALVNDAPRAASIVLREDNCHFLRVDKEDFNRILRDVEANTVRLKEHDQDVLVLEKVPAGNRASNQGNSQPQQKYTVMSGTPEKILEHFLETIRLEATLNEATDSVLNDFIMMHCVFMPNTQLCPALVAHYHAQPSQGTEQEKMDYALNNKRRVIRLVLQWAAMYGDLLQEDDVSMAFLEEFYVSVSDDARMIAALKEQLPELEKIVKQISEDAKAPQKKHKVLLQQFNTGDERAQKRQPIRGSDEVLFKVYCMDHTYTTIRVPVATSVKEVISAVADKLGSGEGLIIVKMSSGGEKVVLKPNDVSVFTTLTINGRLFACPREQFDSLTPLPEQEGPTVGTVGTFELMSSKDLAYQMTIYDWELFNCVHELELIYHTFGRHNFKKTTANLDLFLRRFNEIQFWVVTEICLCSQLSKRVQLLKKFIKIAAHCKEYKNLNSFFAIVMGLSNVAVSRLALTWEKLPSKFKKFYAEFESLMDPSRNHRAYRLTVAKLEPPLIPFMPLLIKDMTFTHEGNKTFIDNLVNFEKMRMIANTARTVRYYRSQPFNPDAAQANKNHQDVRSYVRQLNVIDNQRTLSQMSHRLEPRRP
The target in assay [14] is Lysosomal acid glucosylceramidase (Homo sapiens) (UniProt P04062). The experiment in a line: Glucocerebrosidase-p2 (AID 348; in the data active = potency below about 10 µM; also: potency is read from the fitted curve at half-maximal effect). The conditions noted are these: purified GBA, blue fluorogenic substrate, 40 min. The method, boiled down:
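Compounds titrated from 0.6 nM upwards against 0.2 nM enzyme in pH 5.9 citric acid/KH2PO4, taurocholate, tween-20; blue fluorogenic substrate 80 uM, 40 min room temperature, stopped and read Ex 365/Em 440 for AC50.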

A short description of assay [15]: Stat Signaling Pathway (AID 446; active = well fitted curve in either direction with a large enough effect, not every such curve was filed as active). As to conditions: ME-180 SIE beta-lactamase reporter, IL-6 stimulated, 5 h; at 7.69 µM (top of the series) unless noted. The method, boiled down: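 ME-180 cells carrying a SIE-driven beta-lactamase reporter are stimulated with 40 pM IL-6 for 5 h at 37C in the presence of compound. The 460/530 nm FRET substrate ratio is read after 2.5 h at RT. Data are normalised to 300 pM IL-6 and to 125 nM JAK inhibitor controls.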

The target in assay [16] is Cytochrome P450 3A4 (Homo sapiens) (UniProt P08684). The experiment in a line: qHTS Assay for Inhibitors and Substrates of Cytochrome P450 3A4 (AID 884). Also: potency is read from the fitted curve at half-maximal effect; nearly all actives have a fitted effect of over 50% in size. The essentials:
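20 nM human CYP3A4 with 25 uM Luciferin-PPXE (at KM) in 200 mM KPO4, preincubated 10 min with compound; NADPH regeneration started a 60 min RT reaction. Luciferin detected by luminescence, normalized to 57 uM ketoconazole as full inhibition.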

For assay [17] the target is unchanged. Description: qHTS Assay for Activators of Cytochrome P450 3A4 (AID 885). Also: nearly all actives have a fitted effect of over 65% in size. The method, boiled down: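 Human CYP3A4 (20 nM) with Luciferin-PPXE at 25 uM (its KM) in 200 mM KPO4; 10 min compound preincubation, then NADPH regeneration and 60 min reaction at RT. Luciferin read by luminescence; normalized to 57 uM ketoconazole full inhibition.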
The target in assay [18] is Rap guanine nucleotide exchange factor 4 (Homo sapiens) (UniProt Q8WZA2). Description: Confirmatory qHTS for agonist of cAMP-regulated guanine nucleotide exchange factor 4 (EPAC2) (AID 1645884).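 Also: nucleotide exchange releases bodipy-GDP from Rap1 and this lowers its fluorescence; % is scaled to controls: 0 for no effect and ±100 for the full control effect; nearly all actives have a fitted effect of over 65% in size.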

Sequence of Cytochrome P450 3A4 (Homo sapiens) (P08684 whole entry, looked up): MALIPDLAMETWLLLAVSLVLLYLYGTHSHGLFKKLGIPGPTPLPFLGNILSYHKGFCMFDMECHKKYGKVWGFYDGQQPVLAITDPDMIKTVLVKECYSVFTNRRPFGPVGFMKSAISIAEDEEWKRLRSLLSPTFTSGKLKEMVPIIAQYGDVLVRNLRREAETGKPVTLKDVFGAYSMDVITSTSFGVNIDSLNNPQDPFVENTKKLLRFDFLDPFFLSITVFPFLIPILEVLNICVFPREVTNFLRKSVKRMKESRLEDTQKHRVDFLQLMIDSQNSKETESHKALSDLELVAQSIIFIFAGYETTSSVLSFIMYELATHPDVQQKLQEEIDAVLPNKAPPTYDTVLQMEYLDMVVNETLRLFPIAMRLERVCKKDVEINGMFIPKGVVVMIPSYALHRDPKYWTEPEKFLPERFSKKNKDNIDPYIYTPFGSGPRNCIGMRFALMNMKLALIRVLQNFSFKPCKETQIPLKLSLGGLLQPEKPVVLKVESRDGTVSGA
Sequence of Rap guanine nucleotide exchange factor 3 (Homo sapiens) (O95398 whole entry, looked up): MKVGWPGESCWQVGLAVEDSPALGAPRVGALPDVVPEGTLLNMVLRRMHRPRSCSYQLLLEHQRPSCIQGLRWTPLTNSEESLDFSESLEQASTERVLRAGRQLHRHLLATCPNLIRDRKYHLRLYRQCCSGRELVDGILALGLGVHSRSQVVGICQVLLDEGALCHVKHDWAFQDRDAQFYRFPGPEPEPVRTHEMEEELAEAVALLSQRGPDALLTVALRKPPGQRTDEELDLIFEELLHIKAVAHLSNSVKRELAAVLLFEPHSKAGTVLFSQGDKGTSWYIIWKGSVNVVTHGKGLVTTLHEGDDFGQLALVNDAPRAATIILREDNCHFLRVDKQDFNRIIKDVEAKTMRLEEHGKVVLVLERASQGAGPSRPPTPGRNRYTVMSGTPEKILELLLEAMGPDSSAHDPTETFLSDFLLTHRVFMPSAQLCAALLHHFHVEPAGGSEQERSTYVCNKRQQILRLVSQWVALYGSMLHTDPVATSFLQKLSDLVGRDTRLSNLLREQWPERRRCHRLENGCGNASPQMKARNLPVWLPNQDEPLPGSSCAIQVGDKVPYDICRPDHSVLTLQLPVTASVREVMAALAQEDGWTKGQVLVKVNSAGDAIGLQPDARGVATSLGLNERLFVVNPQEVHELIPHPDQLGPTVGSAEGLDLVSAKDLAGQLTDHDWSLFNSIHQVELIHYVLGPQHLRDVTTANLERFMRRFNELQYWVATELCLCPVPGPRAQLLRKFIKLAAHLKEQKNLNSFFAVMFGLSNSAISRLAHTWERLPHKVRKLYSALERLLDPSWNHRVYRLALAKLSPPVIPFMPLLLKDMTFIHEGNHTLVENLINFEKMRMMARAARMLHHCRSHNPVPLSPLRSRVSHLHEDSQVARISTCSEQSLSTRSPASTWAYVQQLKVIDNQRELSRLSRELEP
Sequence of Cytochrome P450 1A2 (Homo sapiens) (P05177 whole entry, looked up): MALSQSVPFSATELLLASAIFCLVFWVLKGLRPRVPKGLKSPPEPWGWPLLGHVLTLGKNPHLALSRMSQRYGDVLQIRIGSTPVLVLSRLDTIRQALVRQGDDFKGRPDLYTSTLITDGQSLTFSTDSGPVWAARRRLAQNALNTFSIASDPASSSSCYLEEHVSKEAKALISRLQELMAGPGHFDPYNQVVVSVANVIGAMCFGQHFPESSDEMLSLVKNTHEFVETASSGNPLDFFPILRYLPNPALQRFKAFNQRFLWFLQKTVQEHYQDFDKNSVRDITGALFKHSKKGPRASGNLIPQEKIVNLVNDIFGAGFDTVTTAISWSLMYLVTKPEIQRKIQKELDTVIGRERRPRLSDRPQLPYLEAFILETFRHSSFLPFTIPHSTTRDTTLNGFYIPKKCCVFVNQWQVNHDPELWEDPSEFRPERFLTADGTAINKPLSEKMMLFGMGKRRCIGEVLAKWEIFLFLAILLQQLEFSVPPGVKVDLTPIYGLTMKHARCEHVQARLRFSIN
Sequence of Lysosomal acid glucosylceramidase (Homo sapiens) (P04062 whole entry, looked up): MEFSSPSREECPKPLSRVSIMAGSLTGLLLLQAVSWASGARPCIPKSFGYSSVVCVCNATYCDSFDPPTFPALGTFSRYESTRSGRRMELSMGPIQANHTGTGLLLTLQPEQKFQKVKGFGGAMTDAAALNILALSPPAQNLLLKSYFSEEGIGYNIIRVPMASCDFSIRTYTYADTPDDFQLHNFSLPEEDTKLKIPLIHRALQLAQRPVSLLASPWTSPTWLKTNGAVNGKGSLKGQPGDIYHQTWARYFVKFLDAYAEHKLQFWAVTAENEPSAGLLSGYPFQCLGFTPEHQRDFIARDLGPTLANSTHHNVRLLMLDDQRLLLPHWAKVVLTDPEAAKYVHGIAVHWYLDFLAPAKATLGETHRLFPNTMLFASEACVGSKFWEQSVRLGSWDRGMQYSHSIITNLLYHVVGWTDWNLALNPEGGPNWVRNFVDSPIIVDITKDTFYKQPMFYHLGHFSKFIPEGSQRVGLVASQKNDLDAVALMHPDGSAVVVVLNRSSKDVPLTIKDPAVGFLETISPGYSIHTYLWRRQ
Sequence of 3',5'-cyclic-AMP phosphodiesterase 4B (Homo sapiens) (Q07343 whole entry, looked up): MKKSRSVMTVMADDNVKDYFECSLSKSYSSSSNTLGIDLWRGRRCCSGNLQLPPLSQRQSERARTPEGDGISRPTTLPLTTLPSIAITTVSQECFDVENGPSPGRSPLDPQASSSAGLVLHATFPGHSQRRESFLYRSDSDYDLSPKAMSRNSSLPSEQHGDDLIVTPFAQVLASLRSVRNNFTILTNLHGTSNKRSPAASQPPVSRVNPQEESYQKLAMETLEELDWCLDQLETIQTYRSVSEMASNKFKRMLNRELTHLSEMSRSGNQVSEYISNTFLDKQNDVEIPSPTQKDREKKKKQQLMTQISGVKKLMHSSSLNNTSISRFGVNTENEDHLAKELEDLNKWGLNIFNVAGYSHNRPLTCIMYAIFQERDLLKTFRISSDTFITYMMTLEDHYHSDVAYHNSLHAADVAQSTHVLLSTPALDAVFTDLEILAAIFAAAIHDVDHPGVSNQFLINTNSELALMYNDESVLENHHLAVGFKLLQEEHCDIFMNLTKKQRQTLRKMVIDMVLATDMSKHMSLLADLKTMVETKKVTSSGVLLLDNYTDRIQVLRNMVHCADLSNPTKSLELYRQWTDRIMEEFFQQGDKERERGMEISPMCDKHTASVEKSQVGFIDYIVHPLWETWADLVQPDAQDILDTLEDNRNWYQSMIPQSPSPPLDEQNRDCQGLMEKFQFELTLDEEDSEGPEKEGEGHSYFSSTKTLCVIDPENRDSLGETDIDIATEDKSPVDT

Take `O=c1c(-c2cccs2)nc2cnc(Nc3ccccc3)nc2n1C[C@H]1CCCO1`: the activity change, negative = inhibition in assay [1] was -12.9%; in [3] it was -16.9%. The Potency in [2] was 2.51 µM (active); in [4], over 9.22 µM; in assay [5], over 46 µM. Also, the Potency entry in assay [6], in assay [7], in assay [8], in assay [9], in [11] and in [12] was “inactive” each time. In addition, the Potency entry in assay [13] is “inactive”. The outcome in [10] was inactive.
Regarding `COc1ncc2nc(-c3ccc(F)cc3)c(=O)n(CCc3ccccc3)c2n1`, the Potency in [14] was over 11.4 µM; in assay [2] it was 0.398 µM (active); in [4], over 9.22 µM; in assay [5], over 46 µM. For the same molecule, the activity change, negative = inhibition in assay [1] was -6.05%; in assay [3], -8.98%. For the same molecule, the activity, negative = inhibition in [15] is -5.82%. Besides, the Potency result in [6], in assay [7], in assay [8] and in [9] was “inactive” in each case. For the same molecule, the outcome in [10] was inactive.
On to `CNc1nc(-c2cccnc2)nc2ccccc12`, for which the Potency is over 11.4 µM in assay [14]; 0.1 µM (active) in assay [2]; over 46 µM in [4]; over 46 µM in assay [5]; 6.31 µM (active) in assay [16]; 3.98 µM (active) in [8]. Also, the figures for the activity change, negative = inhibition in [1] and in [3] were 14.7% and 2.11%, respectively. Also, the activity, negative = inhibition in assay [15] is -3.74%. Also, the Potency entry in assay [6], in assay [7], in [17] and in [9] was “inactive” in each case. The result in assay [10] was inactive.
For `CN(C)c1ncnc2ccc(-c3ccccc3C(F)(F)F)cc12`, the Potency was over 11.4 µM in [14]; 0.631 µM (active) in assay [2]; over 46 µM in [4]; over 46 µM in [5]; 44.1 µM (active) in [13]. The figures for the activity change, negative = inhibition in assay [1] and in [3] were 0.8% and 20.6%, respectively. In assay [15], the activity, negative = inhibition is -12.7%. Moreover, the Potency result in assay [6], in assay [17], in assay [8], in [9], in assay [12] and in [18] was “inactive” throughout. For the same molecule, in assay [10], the outcome was inactive.
`CN(C)c1ncc2nc(-c3cc(F)cc(F)c3)c(=O)n(-c3ccccc3)c2n1`: the Potency was over 11.4 µM in assay [14], 0.316 µM (active) in assay [2], over 9.22 µM in [4] and over 46 µM in assay [5]. For the same molecule, the activity change, negative = inhibition in [1] was -8.03%; in assay [3] it was 9.84%. In [15], the activity, negative = inhibition is 12.5%. Also, the Potency result in assay [6], in [8] and in assay [9] was “inactive” each time. Also, the outcome in assay [10] was inactive.
Turning to `COc1ccc(C(=O)N2CCC3(CCCN(Cc4cc(C(F)(F)F)cc(C(F)(F)F)c4)C3)CC2)cc1`, the Potency in [14] was over 11.4 µM; in assay [5] it was over 46 µM. For the same molecule, the Potency entry in assay [2], in assay [6], in assay [7], in assay [17], in assay [12] and in assay [18] was “inactive” in each case. In addition, the activity change, negative = inhibition in assay [3] is -13.8%. Further, the activity, negative = inhibition in assay [15] was -8.85%. In addition, the outcome in assay [10] was inactive.
